Holding throughout (test): NCI-60 one-dose screen, 48 h (100 = growth as untreated, 0 = no growth, -100 = all killed)
Conditions in all cases: 10 µM unless noted

Test [1] relates to NCI-H226 lung.
Test [2] has as its system NCI-H322M lung.
The subject of test [3] is HOP-62 NSCLC.
Test [4] concerns NCI-H460 lung.
Test [5] concerns HOP-92 NSCLC.
Test [6] deals with NCI-H522 lung.
Test [7] deals with A549/ATCC NSCLC.
The test system of test [8] is 786-0 renal.
For test [9], the system named is COLO 205 colon.
Test [10] concerns DU-145 prostate.

About 83,000 compounds went through this panel and 20% of them were active in at least one assay; those are over-represented in the sample as a whole.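 Growth was measured after 48 h exposure to one concentration of compound in 96-well plates. Values under 10 count as active.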 Unmarked numbers belong to inactive results. The source made the active and inactive calls.

Regarding `CN1CCN(Cc2ccc(NC(=O)c3cncc(C#Cc4cnc5[nH]ncc5c4)c3)cc2C(F)(F)F)CC1`, the growth was 20.4% in test [1]; 45.8% in test [2]; 50.8% in [3]; 11.1% in [4]; -12.2% (active) in test [5]; 50.9% in test [6]. For the same compound, the growth in test [7] was 34.3%; in test [8] it was 45.7%; in test [9], 21.1%; in test [10] it was 32.8%.
Consider `COc1ccc(N/N=C/c2c(-c3ccc(S(C)(=O)=O)cc3)nc3ccccn23)cc1`, for which the growth in test [1] is 71%; in [2] it was 50%; in [3], 57.4%; in test [4], 21.8%; in test [5], 23%; in test [6], 3.48% (active). Further, the growth in [7] was 36.9%; in [8], 48%; in test [9], 55.1%; in test [10] it was 40.1%.
For the compound `CCN1C(=S)N(c2ccccc2)C2NC(=O)N(/N=C/C=C/c3ccccc3OC)C21` (stereo not given), the growth is 98.9% in test [1]; 94.9% in test [2]; 80.6% in [3]; 89.2% in [4]; 72.3% in [5]; 89% in test [6]. Moreover, the growth in test [7] is 87.9%; in [8] it was 96.1%; in test [9] it was 122%; in test [10], 101%.
For the compound `Clc1ccc2c(NCCCn3ccnc3)c3oc4ccc(Cl)cc4c3nc2c1`, the growth in test [1] was 57.8%; in test [2], 71%; in test [3] it was 66.6%; in [4], 11.1%; in [5], 57.4%; in test [6], 82.9%. The growth in [7] is 89.2%; in test [8] it was 41.6%; in [9], 96.5%; in test [10] it was 92%.
Take `O=C1Nc2cc(Cl)ccc2/C1=C\c1ccc(OCc2ccc([N+](=O)[O-])cc2)cc1`: the growth in test [1] was 81%; in test [2] it was 75.1%; in [3], 79.8%; in test [4], 59.9%; in test [5], 45.8%; in [6], 66.9%. Further, the growth in test [7] was 78%; in test [8] it was 51%; in [9], 92.9%; in [10], 79.9%.
For the compound `OC1CCN(CCCOc2c3ccccc3nc3c2oc2ccccc23)CC1`, the growth is -31.2% (active) in test [1]; -17% (active) in test [2]; 5.52% (active) in test [3]; 0.894% (active) in [4]; -11.8% (active) in test [5]; -48.6% (active) in test [6]. For the same compound, the growth in test [7] is -12.2% (active); in test [8], 7.21% (active); in test [9], -63.8% (active); in test [10] it was 1.33% (active).
In the case of `COc1cc2nc(-c3ccc(Cl)cc3)cc(OCCCNCC3CCCO3)c2cc1OC` (stereo not given), the growth in test [1] was 75.8%; in [2], 66.7%; in [3] it was 64.3%; in test [4], 30.2%; in [5] it was 35.4%; in [6] it was 45.1%. Also, the growth in test [7] is 53.2%; in test [8] it was 43.3%; in test [9] it was 33.5%; in test [10], 49.2%.
As for `Nc1c(C(=O)Nc2ccc(C(F)(F)F)cc2)sc2nc(-c3cnccn3)cc(-c3cccs3)c12`, the growth was 6.24% (active) in test [1]; 81.8% in test [2]; 68.1% in [3]; 69.7% in test [4]; -27.4% (active) in test [5]; 88.5% in test [6]. Moreover, the growth is 77.9% in test [7], -90.3% (active) in test [8], 104% in [9] and 90.1% in test [10].
In the case of `Nc1ncc(-c2ccc3ncnc(N4CCc5cc(F)c(Cl)cc54)c3c2)cc1CO`, the growth in test [1] was 18.9%; in test [2], -2.33% (active); in test [3] it was 9.91% (active); in test [4] it was 6.98% (active); in test [5], -13.2% (active); in test [6], -18% (active). For the same compound, the growth was 3.94% (active) in test [7], 4.92% (active) in test [8], -21.9% (active) in [9] and 11.3% in [10].
For the compound `CC(=O)c1ccc(Nc2nc(SC(C)C)nc(-c3ccccc3)c2C#N)cc1`, the growth in test [1] was 123%; in test [2], 98.7%; in test [3], 92.7%; in test [4], 101%; in test [5], 70.2%; in test [6], 86.8%. Further, the growth in [7] is 93.5%; in test [8], 84.7%; in [9], 114%; in test [10], 91.2%.
`NS(=O)(=O)c1ccc(Nc2nc(Nc3ccccc3)nc(-n3nc(-c4ccccc4)cc3-c3ccccc3)n2)cc1`: the growth in [1] is 40.7%; in test [2], 57.2%; in test [3] it was 63.7%; in test [4], 5.81% (active); in test [5], 26.8%; in test [6], 58.5%. Also, the growth in test [7] is 25.9%; in test [8] it was 20.1%; in test [9], 9.92% (active); in test [10], 32.3%.
With `O=C(NNc1nc2cc(F)ccc2n2c(CN3CC4(COC4)C3)ccc12)c1cnccn1`, the growth in test [1] was 7.31% (active); in test [2], 22.7%; in test [3], 23%; in test [4], -7.69% (active); in [5] it was 45.2%; in test [6], 2.26% (active). Besides, the growth in [7] was 13.2%; in test [8], -6.84% (active); in test [9], 20.2%; in [10], 24.8%.
In the case of `CC(=O)Oc1ccccc1C(=O)Nc1ccc(C(=O)/C=C/c2ccncc2)cc1`, the growth was 92.5% in [1]; 78.3% in test [2]; 91.4% in test [3]; 45.8% in [4]; 66.1% in test [5]; 71.8% in test [6]. The growth in [7] was 56.5%; in test [8], 33.9%; in test [9], 66%; in [10], 35.6%.
Regarding `N[C@@H](Cc1cn(-c2c3ccccc3nc3ccccc23)nn1)C(=O)O`, the growth is 103% in [1]; 98.3% in test [2]; 96.6% in test [3]; 111% in test [4]; 108% in [5]; 105% in [6]. For the same compound, the growth in test [7] was 102%; in test [8] it was 105%; in test [9] it was 109%; in [10], 105%.

Source of the values: PubChem BioAssay (NCI).
